Measurements published in PubChem BioAssay (Tox21).
Inconclusive results are not listed. Active and inactive are the calls of the source. Unless noted, calls come from the whole dose curve; as a rule, active = well fitted curve in the direction sought with a large enough effect in the repeat runs; inconclusive = weak or mixed curves; inactive = no such curve, though single readings can be large; an effect the other way counts as inactive or inconclusive.

How the values were obtained:
[1] = qHTS assay to identify small molecule antagonists of the androgen receptor (AR) signaling pathway using the MDA cell line in the presence of 0.5 nM R1881 - cell viability counter screen (AID 1259242); note: nearly all actives have a fitted effect of over 45% in size
Summary of the method: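 Fluorescence from CellTiter-Fluor, which reports protease activity of live cells, was read 30 min after reagent addition to MDA-kb2 cells that had been incubated 16 hr with compound and 0.5 nM R1881.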

[2] = qHTS assay to identify small molecule HDAC inhibitors (AID 1259364); note: top concentration of the series differs between compounds; nearly all actives have a fitted effect of over 45% in size
Summary of the method: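 Endogenous HDAC class I/II activity was measured in wild-type HCT-116 cells by HDAC-Glo luminescence after 2 h compound treatment.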

[3] = qHTS assay to identify small molecule HDAC inhibitors - cell viability counter screen (AID 1259365); note: series mostly up to about 92 µM; nearly all actives have a fitted effect of over 50% in size
Summary of the method: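 HCT-116 wild-type, overnight attachment; 2hr drug exposure, 37C; CellTiter-Glo luminescent ATP readout after 30min RT.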

[4] = qHTS assay to identify small molecule agonists of the sonic hedgehog signaling (Shh) pathway - cell viability counter screen (AID 1259366); note: nearly all actives have a fitted effect of over 50% in size
Summary of the method: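 Compounds in DMSO were pin-transferred onto 3T3 Gli1-Luc cells that had settled 4hr; plates then stood 24hr at 37C and 5% CO2. One hour before the end, CellTiter-Fluor was added and fluorescence recorded.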

[5] = qHTS assay to identify small molecule antagonists of the sonic hedgehog signaling (Shh) pathway - cell viability counter screen (AID 1259367); note: nearly all actives have a fitted effect of over 55% in size
Summary of the method: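 Cells: 3T3 Gli1-Luc, 2,000/well, 4 hr pre-incubation. Compounds in DMSO, then conditioned medium. Incubation 24 hr, 37C, 5% CO2. CellTiter-Fluor at 23 hr, 1 hr, fluorescence.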

[6] = qHTS assay to identify small molecule agonists of the sonic hedgehog signaling (Shh) pathway (AID 1259368; calls by dose curve;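 note: NIH/3T3-derived 3T3Gli1-Luc cells carrying a stable Gli1-driven firefly luciferase reporter; series mostly up to about 92 µM; nearly all actives have a fitted effect of over 15% in size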)
Summary of the method: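 Luminescent signal was taken as a measure of Gli1-controlled luciferase expression in stably transfected NIH/3T3-derived cells that had been treated for 24 hr with compounds delivered in DMSO.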

[7] = qHTS assay to identify small molecule antagonists of the sonic hedgehog signaling (Shh) pathway (AID 1259369; calls by dose curve; note: nearly all actives have a fitted effect of over 45% in size; note: potency is the fitted concentration of half-maximal effect)
Summary of the method: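 Screening used 3T3Gli1-Luc cells at 2,000 per well, compounds delivered in DMSO, and conditioned medium as agonist stimulus; plates incubated 24hr at 37 C and 5% CO2 before a 30min luciferase step.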

[8] = qHTS assay to identify small molecule agonists of the androgen receptor (AR) signaling pathway in the presence of an antagonist - cell viability counter screen (AID 1259379);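 note: MDA-kb2 human breast cancer cells carrying an MMTV luciferase reporter; series mostly up to about 92 µM; nearly all actives have a fitted effect of over 25% in size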
Summary of the method: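 In MDA-kb2 cells (human breast carcinoma, MMTV-luciferase), compounds at 15 concentrations plus 3.0uM nilutamide; 16 hr, 37C, 0% CO2; CellTiter-Fluor fluorescence read for viability.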

[9] = qHTS assay to identify small molecule agonists of the estrogen receptor beta (ER-beta) signaling pathway - cell viability counter screen (AID 1259380); note: nearly all actives have a fitted effect of over 30% in size; note: potency is the fitted concentration of half-maximal effect
Summary of the method: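 Viability of ER-beta-UAS-bla HEK293T cells was determined by CellTiter-Glo luminescence following 16 hr treatment with test compounds at 37C.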

[10] = qHTS assay to identify small molecule antagonists of the estrogen receptor beta (ER-beta) signaling pathway - cell viability counter screen (AID 1259382);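 note: HEK293T cells carrying ER-beta-UAS-bla reporter stimulated with estradiol; series mostly up to about 92 µM; nearly all actives have a fitted effect of over 55% in size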
Summary of the method: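 Tox21 10K library tested in qHTS format on ER-beta-bla HEK293T cells stimulated with 1nM E2; 16 hr treatment at 37C. Same-well CellTiter-Glo luminescence served as the cell viability measure.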

[11] = qHTS assay to identify small molecule agonists or antagonists of the thyroid stimulating hormone receptor (TSHR) signaling pathway - wild type cell line counter screen (AID 1259384; calls by dose curve)
Summary of the method: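 Counter screen in untransfected Hek293: compounds (15-point titration, triplicate) plus phosphodiesterase inhibitor Ro20-1724 added after 18 h plating; 30 min RT. Intracellular cAMP via competitive d2/cryptate immunoassay, 1 h incubation.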

[12] = biological target: Thyrotropin receptor (Homo sapiens) (UniProt P16473); assay: qHTS assay to identify small molecule antagonists of the thyroid stimulating hormone receptor (TSHR) signaling pathway (AID 1259385; calls by dose curve; note: nearly all actives have a fitted effect of over 20% in size; note: potency is the fitted concentration of half-maximal effect)
Summary of the method: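 Antagonist mode: compound-treated TSHR-expressing HEK293 cells were stimulated with 1.5 ng/mL TSH (final) in presence of Ro20-1724 for 30 min at RT. HTRF cAMP detection after 1 h; each compound tested at 15 concentrations, triplicate.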

[13] = qHTS assay to identify small molecule agonists of the estrogen receptor alpha (ER-alpha) signaling pathway in the presence of an antagonist - cell viability counter screen (AID 1259386);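 note: series mostly up to about 92 µM; cells exposed to compounds for 22 h at 37 °C before the viability read; nearly all actives have a fitted effect of over 30% in size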
Summary of the method: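 Fluorescent CellTiter-Fluor viability signal from VM7Luc4E2 cells, with the reagent added during the final hour of a 22hr compound exposure at 37C in the presence of 10.0nM ICI-182,780.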

[14] = biological target: Estrogen receptor beta (Homo sapiens) (UniProt Q92731); assay: qHTS assay to identify small molecule agonists of the estrogen receptor beta (ER-beta) signaling pathway (AID 1259377; active = well fitted activation curve with a large enough effect in the signal ratio in the repeat runs, not every such curve was filed as active; the % refers to the signal ratio)
Summary of the method: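 qHTS in ER-beta-UAS-bla HEK293T cells: 6 hr settling, then 16 hr compound at 37C, then LiveBLAzer substrate 2 h at RT before fluorescence reading.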

[15] = biological target: Estrogen receptor beta (Homo sapiens) (UniProt Q92731); assay: qHTS assay to identify small molecule antagonists of the estrogen receptor beta (ER-beta) signaling pathway (AID 1259378; active = well fitted inhibition curve with a large enough effect in the signal ratio in the repeat runs, not every such curve was filed as active; the % refers to the signal ratio)
Summary of the method: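 Antagonist mode: compounds added to beta-lactamase reporter HEK293T ER-beta-UAS cells stimulated with E2 (1nM final), 16 hr at 37C. LiveBLAzer B/G FRET substrate, 2 hours room temperature, fluorescence read-out.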

[16] = biological target: Estrogen receptor (Homo sapiens) (UniProt P03372); assay: qHTS assay to identify small molecule agonists of the estrogen receptor alpha (ER-alpha) signaling pathway in the presence of an antagonist (AID 1259383; calls by dose curve; note: top concentration of the series differs between compounds; nearly all actives have a fitted effect of over 15% in size)
Summary of the method: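 In VM7Luc4E2 cells, 4,000 per well, compounds at 15 concentrations were co-incubated 22hr at 37C with 10.0nM final ICI-182,780. Luminescence from the stably transfected 4×ERE-luciferase reporter was recorded 30min after ONE-Glo addition.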

[17] = biological target: Androgen receptor (Homo sapiens) (UniProt P10275); assay: qHTS assay to identify small molecule agonists of the androgen receptor (AR) signaling pathway in the presence of an antagonist (AID 1259381; calls by dose curve; note: nearly all actives have a fitted effect of over 15% in size)
Summary of the method: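 Here, 15-concentration compound series were pin-transferred onto MDA-kb2 MMTV-luciferase cells already dosed with nilutamide (3.0uM final). After 16hr at 37C, ONE-Glo was added and luminescence read 30min later at room temperature.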

Measured: Potency

Sequence of Estrogen receptor beta (Homo sapiens) (Q92731 whole entry, looked up): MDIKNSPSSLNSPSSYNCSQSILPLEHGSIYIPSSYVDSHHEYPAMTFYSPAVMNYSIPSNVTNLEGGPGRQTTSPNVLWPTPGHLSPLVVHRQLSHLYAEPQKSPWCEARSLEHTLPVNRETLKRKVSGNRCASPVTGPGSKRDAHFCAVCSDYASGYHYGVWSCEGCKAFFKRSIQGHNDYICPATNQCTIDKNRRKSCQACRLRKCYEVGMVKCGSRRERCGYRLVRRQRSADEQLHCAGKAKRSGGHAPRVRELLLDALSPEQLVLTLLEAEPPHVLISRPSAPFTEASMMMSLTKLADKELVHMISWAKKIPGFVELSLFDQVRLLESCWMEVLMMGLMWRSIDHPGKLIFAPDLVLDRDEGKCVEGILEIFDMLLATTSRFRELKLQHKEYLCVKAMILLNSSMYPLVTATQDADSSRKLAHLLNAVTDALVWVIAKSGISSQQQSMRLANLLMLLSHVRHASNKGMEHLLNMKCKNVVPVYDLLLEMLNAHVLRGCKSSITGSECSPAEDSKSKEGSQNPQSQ
Sequence of Thyrotropin receptor (Homo sapiens) (P16473 whole entry, looked up): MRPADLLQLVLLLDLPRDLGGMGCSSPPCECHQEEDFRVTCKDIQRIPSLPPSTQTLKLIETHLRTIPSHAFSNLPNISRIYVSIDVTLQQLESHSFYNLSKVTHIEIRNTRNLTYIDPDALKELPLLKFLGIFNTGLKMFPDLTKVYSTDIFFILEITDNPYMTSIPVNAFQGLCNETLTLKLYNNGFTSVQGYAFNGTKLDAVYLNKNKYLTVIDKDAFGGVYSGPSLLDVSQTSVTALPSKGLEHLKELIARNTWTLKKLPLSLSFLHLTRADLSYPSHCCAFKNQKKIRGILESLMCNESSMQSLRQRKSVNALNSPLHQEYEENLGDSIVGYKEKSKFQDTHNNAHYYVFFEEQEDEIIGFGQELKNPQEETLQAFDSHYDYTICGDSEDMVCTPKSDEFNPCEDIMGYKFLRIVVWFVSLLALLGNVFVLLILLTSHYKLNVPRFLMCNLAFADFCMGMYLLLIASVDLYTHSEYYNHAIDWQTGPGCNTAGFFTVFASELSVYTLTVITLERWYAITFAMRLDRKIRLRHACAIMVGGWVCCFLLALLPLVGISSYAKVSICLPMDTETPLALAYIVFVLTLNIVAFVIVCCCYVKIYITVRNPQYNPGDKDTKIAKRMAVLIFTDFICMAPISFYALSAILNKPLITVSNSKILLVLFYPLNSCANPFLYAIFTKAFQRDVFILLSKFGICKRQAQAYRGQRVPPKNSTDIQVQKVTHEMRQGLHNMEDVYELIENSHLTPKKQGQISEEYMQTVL
Sequence of Estrogen receptor (Homo sapiens) (P03372 whole entry, looked up): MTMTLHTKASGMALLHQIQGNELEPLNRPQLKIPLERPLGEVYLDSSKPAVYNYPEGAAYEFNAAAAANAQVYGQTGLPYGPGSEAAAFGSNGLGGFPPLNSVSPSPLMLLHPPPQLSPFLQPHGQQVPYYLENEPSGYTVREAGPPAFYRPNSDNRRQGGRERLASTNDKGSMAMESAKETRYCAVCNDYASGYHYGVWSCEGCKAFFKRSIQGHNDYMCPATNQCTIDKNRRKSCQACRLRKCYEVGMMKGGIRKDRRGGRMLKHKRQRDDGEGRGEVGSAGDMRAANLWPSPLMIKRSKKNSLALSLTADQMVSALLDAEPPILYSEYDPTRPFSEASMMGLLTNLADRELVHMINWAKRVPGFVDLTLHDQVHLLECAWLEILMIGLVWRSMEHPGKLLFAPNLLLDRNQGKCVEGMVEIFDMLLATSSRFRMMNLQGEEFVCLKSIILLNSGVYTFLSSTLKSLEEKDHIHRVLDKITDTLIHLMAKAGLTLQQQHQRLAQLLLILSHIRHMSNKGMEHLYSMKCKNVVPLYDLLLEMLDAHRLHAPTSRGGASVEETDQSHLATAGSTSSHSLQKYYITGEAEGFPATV
Sequence of Androgen receptor (Homo sapiens) (P10275 whole entry, looked up): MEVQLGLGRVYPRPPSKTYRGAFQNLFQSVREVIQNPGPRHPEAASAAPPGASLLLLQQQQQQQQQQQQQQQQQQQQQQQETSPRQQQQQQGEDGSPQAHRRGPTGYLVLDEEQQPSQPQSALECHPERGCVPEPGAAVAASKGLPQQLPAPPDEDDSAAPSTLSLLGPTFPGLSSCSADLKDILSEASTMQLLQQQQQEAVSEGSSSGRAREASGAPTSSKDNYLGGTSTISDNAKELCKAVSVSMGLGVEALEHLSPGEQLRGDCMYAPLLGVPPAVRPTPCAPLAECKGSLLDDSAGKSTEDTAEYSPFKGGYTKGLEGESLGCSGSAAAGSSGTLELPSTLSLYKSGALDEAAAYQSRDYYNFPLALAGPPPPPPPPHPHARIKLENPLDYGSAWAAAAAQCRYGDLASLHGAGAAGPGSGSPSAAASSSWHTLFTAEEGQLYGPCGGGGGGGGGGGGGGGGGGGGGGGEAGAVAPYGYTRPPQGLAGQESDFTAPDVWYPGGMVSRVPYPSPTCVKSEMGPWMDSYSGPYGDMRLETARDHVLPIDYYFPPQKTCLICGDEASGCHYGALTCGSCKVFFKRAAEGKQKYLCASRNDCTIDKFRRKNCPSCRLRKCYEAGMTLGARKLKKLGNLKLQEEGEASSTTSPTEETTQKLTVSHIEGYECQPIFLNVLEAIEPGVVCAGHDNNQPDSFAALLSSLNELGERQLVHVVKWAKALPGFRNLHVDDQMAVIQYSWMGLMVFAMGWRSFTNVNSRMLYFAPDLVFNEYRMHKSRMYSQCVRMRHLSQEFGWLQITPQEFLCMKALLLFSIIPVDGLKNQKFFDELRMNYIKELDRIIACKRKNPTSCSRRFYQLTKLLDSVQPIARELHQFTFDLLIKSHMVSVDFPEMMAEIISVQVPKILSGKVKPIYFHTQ

CC(C)O.CC(C)O.CCOC(=O)/C=C(\C)O.CCOC(=O)/C=C(\C)O.[Ti]
not listed: [14] | [15] | [16] | [17]
inactive: all other assays above

CCCCOC(=O)CCCCCCCC(=O)OCCCC
not listed: [6] | [16] | [17]
inactive: all other assays above

CC(C)OC(=O)C(C)N(C(=O)c1ccccc1)c1ccc(F)c(Cl)c1 (stereo unspecified)
not listed: [7] | [11] | [12] | [15] | [16] | [17]
inactive: all other assays above

CCCCCCCC#N
active: [7] 30.6 µM
not listed: [5] | [14] | [15] | [16] | [17]
inactive: all other assays above

COS(=O)(=O)C(F)(F)F
active: [7] 14.3 µM
not listed: [4] | [5] | [6] | [17]
inactive: all other assays above

CN(C)C(=O)NC1(c2ccccc2)CCN(CC[C@@]2(c3ccc(F)c(F)c3)CN(C(=O)c3ccccc3)CCO2)CC1
inactive: [1] | [2] | [3] | [6] | [8] | [11] | [12] | [13]
active: [9] 71.4 µM

Nc1cc(C(=O)O)c(O)c(S(=O)(=O)O)c1
not listed: [4] | [12] | [16] | [17]
inactive: all other assays above

CCOC(=O)COC(=O)c1cc(Oc2ccc(C(F)(F)F)cc2Cl)ccc1[N+](=O)[O-]
not listed: [6] | [7] | [16]
inactive: all other assays above

CN(C)c1ccc(C(c2ccccc2)c2ccc(N(C)C)cc2)cc1
active: [7] 3.06 µM | [9] 17.2 µM
not listed: [10] | [14] | [15] | [16]
inactive: all other assays above

CC1=CCCC(C)(C)C12CCC(C)O2 (stereo unspecified)
not listed: [7] | [16] | [17]
inactive: all other assays above

CCCCC(CC)CN1C(=O)C2C3C=CC(C3)C2C1=O (stereo unspecified)
not listed: [5] | [7] | [9] | [13] | [15] | [17]
inactive: all other assays above

C/C=C/C=C/CO
not listed: [7] | [16] | [17]
inactive: all other assays above

O=C(O)c1ccc(S(=O)(=O)O)cc1C(=O)O
not listed: [3] | [17]
inactive: all other assays above

CCCCCCCC/C=C\CCCCCCCC(=O)OCC
not listed: [14] | [15] | [16] | [17]
inactive: all other assays above

COCCCN1CCC(NC(=O)c2cc(Cl)c(N)c3c2OCC3)CC1
not listed: [14] | [15] | [16] | [17]
inactive: all other assays above

O=C(Cl)c1cc(C(=O)Cl)cc(C(=O)Cl)c1
active: [12] 68.6 µM
not listed: [4] | [6] | [10] | [17]
inactive: all other assays above

Cc1ccc(C(C)OC(=O)C2(C)CCC(C(=O)O)C2(C)C)cc1 (stereo unspecified)
not listed: [14] | [15] | [16] | [17]
inactive: all other assays above

CC(=O)[O][Al]
not listed: [12] | [14] | [15] | [16] | [17]
inactive: all other assays above

Cn1c(=O)cc(Oc2ccc(F)cc2F)c2cnc(NCC(C)(C)O)nc21
active: [7] 27.3 µM
not listed: [5] | [11] | [12] | [13] | [15] | [17]
inactive: all other assays above
